These results are taken from PubChem BioAssay (NCI).

About 83,000 compounds went through this panel and 20% of them were active in at least one assay; those are over-represented in the sample as a whole.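 How to read the values: 0–100, growth inhibition (40 = 60% inhibited); 0, no net growth; -100 to 0, cell death (-40 = 40% of starting cells died; -100 = all dead).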 Values without a mark were called inactive. The source made the active and inactive calls. The calls were made as follows: active = growth percent below 10; inactive = the rest.

Assay in all cases: NCI-60 one-dose screen, 48 h (100 = growth as untreated, 0 = no growth, -100 = all killed)
Conditions in all cases: 10 µM unless noted

Assay [1] relates to HCT-15 colon.
Assay [2] concerns HT29 colon.
Assay [3] relates to SNB-75 CNS.
In assay [4] the test system is SNB-19 CNS.
The test system of assay [5] is U251 CNS.
Assay [6] deals with PC-3 prostate.
Assay [7] has as its system SK-MEL-5 melanoma.
In assay [8] the test system is UACC-62 melanoma.
In assay [9] the test system is LOX IMVI melanoma.
Assay [10] deals with SK-MEL-28 melanoma.
For assay [11], the system named is SK-MEL-2 melanoma.
Assay [12] has as its system EKVX NSCLC.
Assay [13] concerns SN12C renal.
Assay [14] concerns UO-31 renal.
Assay [15] has as its system TK-10 renal.
Assay [16] concerns ACHN renal.
Assay [17] relates to CAKI-1 renal.
Assay [18] deals with A498 renal.
For assay [19], the system named is CCRF-CEM leukemia.

With `N#C/C(=C\c1cccc(C#N)c1)c1ccccc1`, the growth in assay [1] is 111%; in assay [2] it was 96.6%; in [3] it was 88.9%; in assay [4], 109%; in [5], 89.2%; in [6], 99.7%. The growth in assay [7] is 101%; in assay [8], 108%; in assay [9] it was 98.9%; in [10], 115%; in assay [11] it was 112%; in assay [12], 90.7%. For the same compound, the growth was 98.9% in assay [13]; 93.3% in assay [14]; 91% in assay [15]; 106% in assay [16]; 96% in assay [17]; 112% in assay [18].

On to `CCCCN1C=CCN(CCCC)C1`, for which the growth in [1] is 90.2%; in assay [2], 49.2%; in [3] it was 66.8%; in assay [4] it was 31.1%; in [5], 22.4%; in assay [6] it was 32.4%. Also, the growth in [7] was -6.08% (active); in [8], 24.5%; in [9] it was 68.8%; in assay [10], 40%; in assay [11], 24.4%; in assay [12] it was 47.5%. Besides, the growth in assay [13] is 34.8%; in assay [14] it was 74.6%; in assay [15], 56.8%; in assay [16] it was 98.1%; in assay [17], 86%; in [18], 78.4%. In addition, the growth in assay [19] is 87.2%.

Consider `Cn1cc(-c2nc(-c3c[nH]c4c(Cl)nccc34)cs2)c2cc(Br)ccc21`, for which the growth is 66.5% in assay [1]; 74.9% in [2]; 94% in assay [3]; 97.6% in assay [4]; 77.9% in assay [5]; 81.2% in [6]. Besides, the growth is 88% in assay [7]; 80.3% in assay [8]; 73.4% in assay [9]; 88.9% in [10]; 87.6% in [11]; 74.1% in assay [12]. Also, the growth in assay [13] was 88.9%; in assay [14] it was 84.5%; in [15], 86.3%; in assay [16], 76.5%; in [17] it was 92.4%; in [18], 72.3%. The growth in assay [19] was 74.4%.

With `C#Cc1cccc(NC(=O)Nc2cccc(NC(=O)CCl)c2)c1`, the growth is -56.5% [8.25 µM] (active) in assay [1]; 18% [8.25 µM] in [2]; 30% [8.25 µM] in [3]; -11% [8.25 µM] (active) in [4]; -88% [8.25 µM] (active) in assay [5]; -26.3% [8.25 µM] (active) in assay [6]. Also, the growth in assay [7] is -96% [8.25 µM] (active); in assay [8], -61.6% [8.25 µM] (active); in [9], -93.8% [8.25 µM] (active); in assay [10] it was 48.5% [8.25 µM]; in assay [11] it was 6.45% [8.25 µM] (active); in assay [12], 102% [8.25 µM]. The growth in assay [13] is -67.7% [8.25 µM] (active); in [14] it was -64.7% [8.25 µM] (active); in [15] it was -59.8% [8.25 µM] (active); in assay [16] it was -72.7% [8.25 µM] (active); in [17], 15.8% [8.25 µM]; in assay [18], 76.5% [8.25 µM]. In addition, the growth in assay [19] is 14.9% [8.25 µM].

Regarding `COc1ccc(-c2nc(S(=O)(=O)c3ccccc3)c(S(=O)CC(=O)N3CCC(C)CC3)o2)cc1` (stereo not drawn), the growth in [1] was -48.5% (active); in assay [2] it was 11%; in assay [3] it was 72%; in [4], 57.6%; in [5] it was 66.2%; in assay [6] it was 40.9%. Further, the growth was 72.8% in assay [7]; 17.9% in assay [8]; -4.12% (active) in assay [9]; 19.2% in assay [10]; 67.9% in [11]; 65.7% in assay [12]. Moreover, the growth in assay [13] is -33.3% (active); in assay [14] it was -65.9% (active); in assay [15], 33.1%; in [16] it was -29.8% (active); in assay [17] it was 34.5%; in assay [18] it was 83.8%. The growth in assay [19] was 1.85% (active).

Consider `Cn1cc(-c2nc(-c3c[nH]c4c(Cl)nccc34)cs2)c2cc(F)ccc21`, for which the growth in assay [1] was 99.2%; in assay [2], 87.8%; in [3] it was 107%; in assay [4] it was 98%; in assay [5], 85.8%; in assay [6], 92.9%. Moreover, the growth was 94.5% in assay [7]; 97.5% in assay [8]; 109% in [9]; 112% in [10]; 95.6% in assay [11]; 94.2% in [12]. The growth was 98.6% in assay [13]; 103% in assay [14]; 95% in assay [15]; 114% in [16]; 99.2% in assay [17]; 83.2% in assay [18]. Further, the growth in [19] was 97.8%.

For `Oc1ccc(C2c3ccccc3Oc3ccccc32)c2cccnc12`, the growth is 30.3% in assay [1]; 21.7% in assay [2]; 27.2% in assay [3]; 26.7% in [4]; 10.8% in assay [5]; 34.2% in [6]. The growth is -58.8% (active) in assay [7]; 4.38% (active) in [8]; 5.35% (active) in assay [9]; 36% in assay [10]; 27.4% in assay [11]; 20.4% in assay [12]. Besides, the growth was 22.9% in assay [13]; 4.44% (active) in assay [14]; 39.1% in assay [15]; 7.81% (active) in [16]; 0.125% (active) in assay [17]; 36% in assay [18].

Consider `Cc1c(C)c([N+](=O)[O-])c(C)c([N+](=O)[O-])c1C`, for which the growth was 108% in [1]; 93.5% in assay [2]; 104% in [3]; 97.1% in assay [4]; 100% in assay [5]; 98.7% in assay [6]. The growth in assay [7] was 101%; in [8] it was 102%; in [9], 99.6%; in [10], 104%; in assay [11], 102%; in [12], 103%. Further, the growth was 102% in assay [13]; 105% in [14]; 102% in assay [15]; 118% in [16]; 99.3% in assay [17].
